# Active and inactive are the calls of the source. The calls were made as follows: active = hit-call score of the fitted dose curve at least 0.9, where 1 is the maximum; inactive = score below 0.9.
# Tests used:
# [1] = APR_HepG2_NuclearSize_72hr: Apredica 72-hour HepG2 Assay for Nuclear Size (AID 2282925); conditions: high-content imaging, actives raise or lower the signal
# How it was run: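 Nuclear size was read by high-content imaging of Hoechst 33342 stain after formaldehyde fixation. Compounds ran 72 h on HepG2 at 0.39 to 200 uM, with final DMSO 0.5% v/v. Curves fitted both directions relative to DMSO control.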
# [2] = ATG_CRE_CIS: Attagene CIS-FACTORIAL HepG2 Assay for human cAMP Responsive Element (CRE) binding protein 3 (AID 2282926); conditions: HepG2 CRE cis-reporter, Attagene multiplexed mRNA; actives raise or lower the signal
# How it was run: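 Cells carrying cis-regulated reporter constructs respond through their own endogenous factors. After 24 h treatment, RNA is reverse-transcribed, amplified, labelled and sized by capillary electrophoresis; up- and down-regulation are both scored against vehicle.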
# [3] = biological target: CCAAT/enhancer-binding protein beta (Homo sapiens) (UniProt P17676); assay: ATG_C_EBP_CIS: Attagene CIS-FACTORIAL HepG2 Assay for human CCAAT/Enhancer Binding Protein (C/EBP) beta (AID 2282927); conditions: HepG2 Attagene cis-factorial transcription factor reporter; actives raise or lower the signal
# CCAAT/enhancer-binding protein beta (Homo sapiens), sequence (P17676 whole entry, looked up, the tested form may be a part): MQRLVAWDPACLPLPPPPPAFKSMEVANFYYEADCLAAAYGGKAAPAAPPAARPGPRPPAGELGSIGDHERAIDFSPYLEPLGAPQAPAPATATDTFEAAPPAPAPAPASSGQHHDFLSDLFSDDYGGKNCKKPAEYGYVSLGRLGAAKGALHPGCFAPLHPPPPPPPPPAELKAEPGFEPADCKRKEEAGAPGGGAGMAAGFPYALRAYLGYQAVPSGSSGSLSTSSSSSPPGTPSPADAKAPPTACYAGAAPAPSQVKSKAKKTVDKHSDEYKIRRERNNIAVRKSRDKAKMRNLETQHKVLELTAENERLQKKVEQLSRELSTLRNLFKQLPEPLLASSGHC
# How it was run: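 Endogenous C/EBPb-driven reporter transcripts measured in transfected human HepG2 cells at 24 h via RT-PCR and capillary electrophoresis of labelled fragments. Activity fitted in both directions relative to DMSO baseline.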
# [4] = ATG_CMV_CIS: Attagene CIS-FACTORIAL HepG2 Assay for human CMV (Internal Marker) (AID 2282928); conditions: HepG2 CMV promoter reporter, transcription factor profiling; actives raise or lower the signal;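 also: endpoint acts as a background internal control marker rather than a target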
# How it was run: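 Bidirectional fits against DMSO are applied to reporter mRNA, read by RT-PCR with capillary electrophoresis, from HepG2 cells exposed 24 h. The endpoint serves as an internal CMV background marker within the cis-factorial reporter panel.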
# [5] = ATG_DR4_LXR_CIS: Attagene CIS-FACTORIAL HepG2 Assay for human Liver X Receptor (LXR), DR4 submotif (AID 2282929); conditions: HepG2 Attagene DR4 cis-reporter, mRNA transcription; actives raise or lower the signal
# How it was run: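 Endogenous factor activity at a DR4 cis-element is read as reporter mRNA in transiently transfected HepG2 cells. Exposure lasts 24 h; transcripts are amplified, fluorescently labelled and sized by capillary electrophoresis, with DMSO as baseline.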
# [6] = biological target: Aryl hydrocarbon receptor (Homo sapiens) (UniProt P35869); assay: ATG_Ahr_CIS: Attagene CIS-FACTORIAL HepG2 Assay for human Aryl Hydrocarbon Receptor (Ahr) (AID 2282930); conditions: HepG2 AhR cis-factorial reporter transcription; actives raise or lower the signal
# Aryl hydrocarbon receptor (Homo sapiens), sequence (P35869 whole entry, looked up): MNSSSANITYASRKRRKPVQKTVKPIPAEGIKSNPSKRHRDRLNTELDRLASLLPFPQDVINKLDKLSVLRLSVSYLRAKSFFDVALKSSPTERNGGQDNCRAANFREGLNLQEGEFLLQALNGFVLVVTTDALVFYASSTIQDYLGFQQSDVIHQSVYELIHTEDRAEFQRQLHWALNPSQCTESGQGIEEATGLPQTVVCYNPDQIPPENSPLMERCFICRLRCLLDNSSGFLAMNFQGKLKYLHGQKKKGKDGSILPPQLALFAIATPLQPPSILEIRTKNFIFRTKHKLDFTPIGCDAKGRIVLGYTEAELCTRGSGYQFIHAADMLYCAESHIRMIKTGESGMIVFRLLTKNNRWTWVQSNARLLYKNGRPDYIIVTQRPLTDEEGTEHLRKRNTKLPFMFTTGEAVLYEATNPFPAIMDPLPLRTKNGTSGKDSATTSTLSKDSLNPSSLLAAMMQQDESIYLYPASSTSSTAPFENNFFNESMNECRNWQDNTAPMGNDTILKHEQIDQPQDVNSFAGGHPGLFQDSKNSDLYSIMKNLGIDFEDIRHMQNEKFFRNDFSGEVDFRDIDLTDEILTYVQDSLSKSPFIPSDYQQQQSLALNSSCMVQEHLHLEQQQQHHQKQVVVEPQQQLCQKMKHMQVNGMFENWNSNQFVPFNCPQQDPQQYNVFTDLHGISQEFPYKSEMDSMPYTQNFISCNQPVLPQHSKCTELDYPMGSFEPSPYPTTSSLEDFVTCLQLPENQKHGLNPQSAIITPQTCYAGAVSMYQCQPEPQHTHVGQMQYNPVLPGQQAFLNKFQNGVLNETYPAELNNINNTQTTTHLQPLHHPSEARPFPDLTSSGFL
# How it was run: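 Reporter mRNA levels, quantified by RT-PCR and fluorescent capillary electrophoresis, reflect endogenous AhR transcriptional activity in HepG2 cells carrying transfected cis-promoter reporter constructs. Readout at 24 h post-dose; gain or loss fitted against DMSO baseline.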
# [7] = ATG_BRE_CIS: Attagene CIS-FACTORIAL HepG2 Assay for human Bone Morphogenetic Protein (BMP) Response Element (BRE) (AID 2282933); conditions: HepG2 BMP response element reporter, Attagene transcription factor profiling; actives raise or lower the signal
# How it was run: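 Transient MRTU transfection of human HepG2 liver cells; 24 h compound treatment; total RNA isolated, reverse-transcribed, PCR-amplified, 6-FAM labelled, HpaI-cut, capillary electrophoresis. DMSO = negative control/baseline, bidirectional fit.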
# [8] = biological target: Retinoic acid receptor alpha (Homo sapiens) (UniProt P10276); assay: ATG_DR5_RAR_CIS: Attagene CIS-FACTORIAL HepG2 Assay for human Retinoic Acid Receptor Alpha (RARE), DR5 submotif (AID 2282934); conditions: HepG2 Attagene cis-factorial RARE DR5 reporter, mRNA; actives raise or lower the signal;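 as to AC50: reporter responds to endogenous RAR alpha beta and gamma in HepG2 not RARA alone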
# Retinoic acid receptor alpha (Homo sapiens), sequence (P10276 whole entry, looked up): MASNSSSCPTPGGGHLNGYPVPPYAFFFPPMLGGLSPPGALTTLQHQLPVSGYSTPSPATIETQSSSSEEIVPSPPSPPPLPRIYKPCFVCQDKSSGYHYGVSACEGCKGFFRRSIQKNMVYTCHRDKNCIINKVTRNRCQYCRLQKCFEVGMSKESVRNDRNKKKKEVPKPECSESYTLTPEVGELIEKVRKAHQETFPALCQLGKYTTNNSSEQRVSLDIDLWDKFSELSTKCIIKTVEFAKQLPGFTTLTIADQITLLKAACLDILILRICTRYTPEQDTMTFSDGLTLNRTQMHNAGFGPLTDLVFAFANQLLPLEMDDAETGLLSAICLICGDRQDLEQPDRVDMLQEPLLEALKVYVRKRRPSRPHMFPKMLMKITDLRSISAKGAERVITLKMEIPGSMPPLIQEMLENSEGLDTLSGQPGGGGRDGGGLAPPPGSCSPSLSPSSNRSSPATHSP
# How it was run: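 Reporter transcripts from a DR5-regulated unit, measured via RT-PCR plus capillary electrophoresis, reflect endogenous RAR activity in transiently transfected human HepG2 liver cells. Exposure lasted 24 h; gain or loss of signal scored against DMSO.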
# [9] = biological target: Transcription factor E2F1 (Homo sapiens) (UniProt Q01094); assay: ATG_E2F_CIS: Attagene CIS-FACTORIAL HepG2 Assay for human E2F Transcription Factor 1 (AID 2282935); conditions: HepG2 Attagene cis-reporter, E2F reporter RNA transcripts; actives raise or lower the signal
# Transcription factor E2F1 (Homo sapiens), sequence (Q01094 whole entry, looked up): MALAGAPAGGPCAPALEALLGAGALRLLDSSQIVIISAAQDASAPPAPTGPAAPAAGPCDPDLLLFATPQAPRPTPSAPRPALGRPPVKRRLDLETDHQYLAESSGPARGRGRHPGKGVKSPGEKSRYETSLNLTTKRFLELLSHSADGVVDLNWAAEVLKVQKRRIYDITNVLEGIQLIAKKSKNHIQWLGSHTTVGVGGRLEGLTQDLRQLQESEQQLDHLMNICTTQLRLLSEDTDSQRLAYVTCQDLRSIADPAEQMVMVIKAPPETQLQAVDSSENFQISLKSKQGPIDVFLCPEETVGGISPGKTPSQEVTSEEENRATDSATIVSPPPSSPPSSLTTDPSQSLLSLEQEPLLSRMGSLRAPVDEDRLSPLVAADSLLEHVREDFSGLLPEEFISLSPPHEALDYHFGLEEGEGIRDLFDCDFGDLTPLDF
# How it was run: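 Gain or loss of reporter transcript, fitted against DMSO, reflects E2F1-driven transcription. Transiently transfected HepG2 dosed 24 h before RNA isolation. Quantified by fluorescent RT-PCR products separated by capillary electrophoresis.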
# [10] = ATG_E_Box_CIS: Attagene CIS-FACTORIAL HepG2 Assay for human Enhancer Box (E-box) (AID 2282936); conditions: HepG2 E-box cis-reporter transcription, actives raise or lower the signal
# How it was run: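 E-box-driven reporter transcripts measured in transiently transfected HepG2 after 24 h exposure: RNA reverse-transcribed, PCR-amplified, fluorescently labelled, digested and resolved by capillary electrophoresis. Gain or loss relative to DMSO.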
# [11] = ATG_M_61_CIS: Attagene CIS-FACTORIAL HepG2 Assay for M61 Transcription Factor (Internal Marker) (AID 2282937); conditions: HepG2 Attagene CIS-FACTORIAL M61 internal marker reporter; actives raise or lower the signal
# How it was run: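 This endpoint serves as an internal background control within a multiplexed HepG2 cis-reporter panel. Cells are exposed for 24 h; reporter mRNA is amplified, fluorescently labelled and sized by capillary electrophoresis, with DMSO as negative control.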
# [12] = ATG_EGR_CIS: Attagene CIS-FACTORIAL HepG2 Assay for human Early Growth Response 1 (EGR1) (AID 2282938); conditions: HepG2 Attagene CIS-FACTORIAL EGR reporter mRNA; actives raise or lower the signal
# How it was run: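 HepG2, transient MRTU transfection (cis promoters), 24 h compound. RNA → RT (oligo-dT) → PCR → 6-FAM labelling → HpaI cut → CE fluorescence. Bidirectional fit, DMSO baseline.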
# [13] = ATG_M_19_CIS: Attagene CIS-FACTORIAL HepG2 Assay for M19 Transcription Factor (Internal Marker) (AID 2282939); conditions: HepG2 Attagene CIS-FACTORIAL M19 internal marker reporter; actives raise or lower the signal
# How it was run: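 Transfect HepG2 with MRTU reporter library → dose chemical, 24 h → isolate total RNA, reverse-transcribe with oligo(dT) → PCR, 6-FAM label, HpaI cut (2 h, 37 C) → capillary electrophoresis. Bidirectional fit vs DMSO.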
# [14] = ATG_ERE_CIS: Attagene CIS-FACTORIAL HepG2 Assay for Estrogen Response Element (ERE) (AID 2282940); conditions: HepG2 ERE cis-reporter, Attagene RNA transcript; actives raise or lower the signal
# How it was run: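 Transient MRTU transfection of human HepG2; cis-element promoters; 24 h dosing; total RNA → RT (oligo dT) → PCR → 6-FAM primer extension → HpaI digest → CE fluorescence. Bidirectional fit, DMSO baseline.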
# [15] = ATG_Ets_CIS: Attagene CIS-FACTORIAL HepG2 Assay for human Erythroblast Transformation Specific (ETS) (AID 2282941); conditions: HepG2 ETS cis-reporter transcription, actives raise or lower the signal
# How it was run: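 Endogenous transcription factor activity read as reporter mRNA via RT-PCR and capillary electrophoresis, with gain or loss fitted bidirectionally against DMSO. Human HepG2 liver cells, transiently transfected CIS reporter constructs, 24 h exposure.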
# [16] = biological target: Hepatocyte nuclear factor 3-beta (Homo sapiens) (UniProt Q9Y261); assay: ATG_FoxA2_CIS: Attagene CIS-FACTORIAL HepG2 Assay for human Forkhead box A2 (FOXA2) (AID 2282942); conditions: HepG2 cis-reporter transcription factor activity, 24 h; actives raise or lower the signal
# Hepatocyte nuclear factor 3-beta (Homo sapiens), sequence (Q9Y261 whole entry, looked up): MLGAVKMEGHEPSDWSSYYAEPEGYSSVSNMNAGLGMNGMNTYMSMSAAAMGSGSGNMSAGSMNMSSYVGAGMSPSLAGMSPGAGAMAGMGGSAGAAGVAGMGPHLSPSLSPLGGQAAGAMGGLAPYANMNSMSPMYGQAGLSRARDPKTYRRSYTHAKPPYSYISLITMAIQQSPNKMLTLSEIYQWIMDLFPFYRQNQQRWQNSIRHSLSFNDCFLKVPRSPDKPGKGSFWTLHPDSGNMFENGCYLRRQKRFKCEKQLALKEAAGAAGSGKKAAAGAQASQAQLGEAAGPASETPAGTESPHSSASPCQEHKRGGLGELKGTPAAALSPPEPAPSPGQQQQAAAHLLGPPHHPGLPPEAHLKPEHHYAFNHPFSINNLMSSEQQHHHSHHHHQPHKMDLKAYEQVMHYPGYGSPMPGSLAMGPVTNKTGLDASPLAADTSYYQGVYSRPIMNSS
# How it was run: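 Cells: HepG2, transient multiplex reporter transfection. Exposure 24 h. Detection: reporter-specific RT-PCR, fluorescent labelling, restriction digest, capillary electrophoresis. Analysis: bidirectional curve fit, DMSO as negative control.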
# [17] = ATG_FoxO_CIS: Attagene CIS-FACTORIAL HepG2 Assay for human Forkhead box O (FoxO) (AID 2282943); conditions: HepG2 Attagene cis-reporter, FoxO element, mRNA; actives raise or lower the signal
# How it was run: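 Endogenous transcription factor activity read from multiplexed cis-promoter reporter transcripts in transiently transfected HepG2, 24 h after dosing. Reporter RNA measured via RT-PCR plus capillary electrophoresis of FAM-labeled products; gain or loss relative to DMSO.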
# [18] = ATG_GATA_CIS: Attagene CIS-FACTORIAL HepG2 Assay for human GATA Binding Protein (AID 2282944); conditions: HepG2 GATA cis-element reporter, Attagene multiplex mRNA; actives raise or lower the signal
# How it was run: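 Transient MRTU transfection, HepG2, 24 h compound exposure. Total RNA → oligo(dT) RT → PCR → 6-FAM primer extension → HpaI cut → CE. Bidirectional fit vs DMSO.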
# [19] = ATG_AP_1_CIS: Attagene CIS-FACTORIAL HepG2 Assay for human Activator Protein 1 (AP-1) (AID 2282931); conditions: HepG2 Attagene cis-factorial AP-1 reporter mRNA; actives raise or lower the signal
# How it was run: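 Fluorescence of labelled PCR fragments separated by capillary electrophoresis gives reporter mRNA levels. HepG2 with transfected cis-regulated reporter units, 24 h exposure; DMSO serves as baseline for bidirectional curve fits.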
# [20] = ATG_AP_2_CIS: Attagene CIS-FACTORIAL HepG2 Assay for human Activator Protein 2 (AP-2) (AID 2282932); conditions: HepG2 AP-2 cis-reporter, Attagene transcription factor profiling; actives raise or lower the signal
# How it was run: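 Endogenous transcription factor activity is reported through transfected multiplex reporter constructs in HepG2, after 24 h of compound exposure. Transcripts were quantified by RT-PCR and capillary electrophoresis of fluorescent fragments. Bidirectional fit against DMSO.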
compound,measurement,setting,value
C=CCc1ccc(O)c(OC)c1,outcome,[1],inactive
same,outcome,[2],inactive
same,outcome,[3],inactive
same,AC50,[4],80.2 µM (active)
same,outcome,[5],inactive
same,outcome,[6],inactive
same,outcome,[7],inactive
same,outcome,[8],inactive
same,outcome,[9],inactive
same,outcome,[10],inactive
same,outcome,[11],inactive
same,outcome,[12],inactive
same,outcome,[13],inactive
same,outcome,[14],inactive
same,outcome,[15],inactive
same,outcome,[16],inactive
same,outcome,[17],inactive
same,outcome,[18],inactive
COc1cc(/C=C/C(=O)CC(=O)/C=C/c2ccc(O)c(OC)c2)ccc1O,outcome,[1],inactive
same,outcome,[2],inactive
same,outcome,[3],inactive
same,AC50,[4],54.2 µM (active)
same,AC50,[5],58.3 µM (active)
same,AC50,[19],54.7 µM (active)
same,AC50,[20],55.5 µM (active)
same,outcome,[7],inactive
same,AC50,[8],25.9 µM (active)
same,outcome,[9],inactive
same,AC50,[10],45.8 µM (active)
same,outcome,[11],inactive
same,AC50,[12],42.5 µM (active)
same,outcome,[13],inactive
same,outcome,[14],inactive
same,outcome,[15],inactive
same,outcome,[16],inactive
same,AC50,[17],33.4 µM (active)
same,outcome,[18],inactive
CCCCCCCCCCCCCCCCCC(=O)O,outcome,[1],inactive
same,outcome,[2],inactive
same,outcome,[3],inactive
same,outcome,[4],inactive
same,outcome,[5],inactive
same,outcome,[6],inactive
same,outcome,[20],inactive
same,outcome,[7],inactive
same,outcome,[8],inactive
same,outcome,[9],inactive
same,outcome,[10],inactive
same,outcome,[11],inactive
same,outcome,[12],inactive
same,outcome,[13],inactive
same,AC50,[14],2.75 µM (active)
same,outcome,[15],inactive
same,outcome,[16],inactive
same,outcome,[17],inactive
same,outcome,[18],inactive
CCCCCCCCCCCCCCCC,outcome,[1],inactive
same,outcome,[2],inactive
same,outcome,[3],inactive
same,outcome,[4],inactive
same,outcome,[5],inactive
same,outcome,[19],inactive
same,outcome,[20],inactive
same,outcome,[7],inactive
same,outcome,[8],inactive
same,outcome,[9],inactive
same,outcome,[10],inactive
same,outcome,[11],inactive
same,outcome,[12],inactive
same,outcome,[13],inactive
same,outcome,[14],inactive
same,outcome,[15],inactive
same,outcome,[16],inactive
same,outcome,[17],inactive
same,outcome,[18],inactive
COc1ccc(C)cc1N,outcome,[1],inactive
same,outcome,[2],inactive
same,outcome,[3],inactive
same,outcome,[4],inactive
same,outcome,[5],inactive
same,outcome,[19],inactive
same,outcome,[20],inactive
same,outcome,[8],inactive
same,outcome,[9],inactive
same,outcome,[10],inactive
same,outcome,[11],inactive
same,outcome,[12],inactive
same,outcome,[13],inactive
same,outcome,[14],inactive
same,outcome,[15],inactive
same,outcome,[16],inactive
same,outcome,[17],inactive
same,outcome,[18],inactive
c1cc(-c2ccncc2)ccn1,outcome,[1],inactive
same,outcome,[2],inactive
same,outcome,[3],inactive
same,outcome,[4],inactive
same,outcome,[5],inactive
same,outcome,[6],inactive
same,outcome,[20],inactive
same,outcome,[7],inactive
same,outcome,[8],inactive
same,outcome,[9],inactive
same,outcome,[10],inactive
same,outcome,[11],inactive
same,outcome,[12],inactive
same,outcome,[13],inactive
same,outcome,[14],inactive
same,outcome,[15],inactive
same,outcome,[16],inactive
same,outcome,[17],inactive
same,outcome,[18],inactive
CCCCCCCCCCO,outcome,[1],inactive
same,AC50,[2],183 µM (active)
same,outcome,[3],inactive
same,outcome,[4],inactive
same,outcome,[5],inactive
same,outcome,[19],inactive
same,outcome,[20],inactive
same,outcome,[7],inactive
same,outcome,[8],inactive
same,outcome,[9],inactive
same,outcome,[10],inactive
same,outcome,[11],inactive
same,outcome,[12],inactive
same,outcome,[13],inactive
same,outcome,[14],inactive
same,outcome,[15],inactive
same,outcome,[16],inactive
same,outcome,[17],inactive
same,outcome,[18],inactive

# Reference: PubChem BioAssay (EPA / NIEHS)
